Measurements: PubChem BioAssay (NCATS)
Results filed as inconclusive are left out. Active and inactive are the calls of the source. Unless noted, calls come from the whole dose curve; as a rule, active = well fitted curve in either direction with a large enough effect (not every such curve was filed as active); inconclusive = small, poorly fitted or top-dose-only effect, or another doubt; inactive = flat fitted curve, though single readings scatter.

Columns and labels:
[1] = AP1 Signaling Pathway (AID 357); details: ME-180 AP-1-bla reporter, EGF-induced, beta-lactamase ratio, 5 h; at 17.2 µM (top of the series) unless noted;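 note: ME-180 reporter cells stimulated with EGF at its EC50 level; % is set by controls: 0 for no effect and ±100 for the full control effect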
Procedure, shortened: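 Titration-series screen for positive or negative modulators of EC50 EGF-induced signaling in ME-180 cells carrying an AP-1-driven beta-lactamase reporter. After 5 hours at 37 degrees Celsius, CCF4 460nm/530nm emission ratio gave %Activity; AC50 values derived.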

[2] = NFAT Signaling Pathway (AID 444); details: Jurkat NFAT-bla M1, carbachol, beta-lactamase ratio, 5 h; at 17.2 µM (top of the series) unless noted;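 note: carbachol stimulus at about its EC50 of 1 µM final; % is set by controls: 0 for no effect and ±100 for the full control effect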
Procedure, shortened: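 Jurkat cells carrying an NFAT-driven β-lactamase reporter and co-transfected muscarinic M1 receptor were treated with compound plus carbachol (1 uM final, an EC50 level) for 5 h at 37 °C. CCF4 loading followed for 1 h at RT; 460/530 nm ratio gave %activity.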

[3] = Stat Signaling Pathway (AID 446);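 note: ME-180 cervical cancer cells given 40 pM IL-6 alongside compound; SIE-controlled beta-lactamase reporter measured as 460/530 nm FRET emission ratio; % is set by controls: 0 for no effect and ±100 for the full control effect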
Procedure, shortened: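 Reporter line: ME-180 cervical carcinoma, SIE-beta-lactamase. Treatment: compound with 40 pM IL-6, 5 hrs, 37 C, in low-serum OPTI-MEM with 10 mM HEPES pH 7.3. Detection: 460/530 nm fluorescence.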

[4] = molecular target: Glucocorticoid receptor (Homo sapiens) (UniProt P04150); assay: GR-GFP Redistribution (AID 450;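 active = compounds whose dose series gives a full or clear partial fitted curve of increased nuclear translocation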; note: potency is the fitted concentration of half-maximal effect); details: U2OS GR-GFP nuclear translocation, laser cytometry, 2 h
[5] = molecular target: Glucocorticoid receptor (Homo sapiens) (UniProt P04150); assay: GR-EFC Redistribution (AID 451; calls by dose curve; note: potency is the fitted concentration of half-maximal effect); details: CHO-K1 GR-EFC translocation, beta-gal luminescence, 2 h
Procedure, shortened: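 CHO-K1 cells stably expressing nuclear-localized β-gal enzyme acceptor and GR fused C-terminally to the enzyme donor fragment; ligand-driven nuclear translocation restores β-gal by complementation. Compounds titrated up to 46 uM final, 2 h at 37 °C; luminescence read.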

[6] = molecular target: Mitogen-activated protein kinase 10 (Mus musculus) (UniProt Q61831); assay: JNK3 AlphaScreen Assay (AID 530);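 note: kinase came from lysate of stimulated human HepG2 cells; signal reports phosphorylation of biotinylated GST-cJun 1-79 at Ser73 with 10 µM ATP; % is set by controls: 0 for no effect and ±100 for the full control effect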
Procedure, shortened: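 JNK3 came from HepG2 lysates pre-activated with IL-1beta and TNF-alpha and phosphorylated biotinylated GST-cJun (1-79) at 10 uM ATP, pH 7.6, room temperature. Compounds were titrated. AlphaScreen signal used anti-phospho-cJun (Ser73) antibody.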

[7] = molecular target: 3',5'-cyclic-AMP phosphodiesterase 4B (Homo sapiens) (UniProt Q07343); assay: qHTS Assay for Inhibitors of PDE-IV (AID 607; active = well fitted activation curve with a large enough effect in the main read-out, with a control signal flat, not every such curve was filed as active; note: % of control where 0% means no effect)
Procedure, shortened: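 Cell-based read-out of cAMP via a modified cyclic nucleotide-gated channel and membrane potential dye (535/590 nm) in HEK293 cells expressing PDE4 endogenously. Compounds tested up to 22.9 uM final; 100 uM RO 20-1724 reference.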

[8] = molecular target: Guanine nucleotide-binding protein G(i) subunit alpha-1 (Homo sapiens) (UniProt P63096); assay: qHTS Assay for Inhibitors of RGS12 GoLoco Motif Activity (Green Fluorophore) (AID 879; active = well fitted curve in the direction sought with a large enough effect; an effect the other way counts as inactive or inconclusive;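 note: 0% = labeled peptide with Gαi1 and full inhibition = labeled peptide alone without protein; negative values mean loss of peptide binding seen as reduced polarization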)
Procedure, shortened: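 Fluorescence polarization assay: 50 nM Gαi1 with 10 nM FITC-labeled RGS12 GoLoco peptide in 10 mM Tris pH 7.5, 150 mM NaCl, 0.1 mM GDP, 0.05% NP40, 10 min at room temperature with compound.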

[9] = qHTS Assay for Identification of Small Molecule Agonists for Thrombopoietin (TPO) Signaling Pathway (AID 917; active = well fitted curve in the direction sought with a large enough effect; an effect the other way counts as inactive or inconclusive; note: % is set by controls: 0 for no effect and ±100 for the full control effect)
Procedure, shortened: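 Reporter: GpIIb promoter–luciferase in murine Ba/F3 expressing human TPO receptor. Pre-starved of IL-3 overnight; compounds with 26 pM TPO, 24 hrs, 37 C/5% CO2; luminescence read.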

[10] = molecular target: Muscarinic acetylcholine receptor M1 (Rattus norvegicus) (UniProt P08482); assay: qHTS Assay for Antagonists of Acetylcholine Muscarinic M1 Receptor: Kinetic Measurement of Intracellular Calcium Response (AID 943; active = well fitted curve in the direction sought with a large enough effect; an effect the other way counts as inactive or inconclusive; note: potency is the fitted concentration of half-maximal effect; nearly all actives have a fitted effect of over 75% in size)
Procedure, shortened: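 CHO cells stably expressing rat M1 were loaded with no-wash Fluo-4 dye for 1 h at 37C, pre-incubated 10 min with compound, then challenged with EC80 carbachol (100 nM final); kinetic calcium read 4 min, peak/basal ratio.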

[11] = molecular target: Muscarinic acetylcholine receptor M1 (Rattus norvegicus) (UniProt P08482); assay: qHTS Assay for Antagonists of Acetylcholine Muscarinic M1 Receptor: Measurement of IP-One Response (AID 944; active = well fitted curve in the direction sought with a large enough effect; an effect the other way counts as inactive or inconclusive; note: nearly all actives have a fitted effect of over 75% in size)
Procedure, shortened: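 CHO cells expressing rat M1 receptor, recovered overnight, were pre-incubated 10 min with compound, then stimulated 30 min with carbachol at EC80 (200 nM) in LiCl-containing buffer, pH 7.4. IP1 accumulation was read by HTRF (620/665 nm).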

[12] = molecular target: Pyruvate kinase (Leishmania mexicana) (UniProt Q27686); assay: qHTS Validation Assay for Inhibitors of Leishmania Mexicana Pyruvate Kinase (AID 945; active = well fitted curve in the direction sought with a large enough effect; an effect the other way counts as inactive or inconclusive;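 note: 0% = DMSO only neutral control wells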)
Procedure, shortened: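 The enzyme is a highly purified E451W mutant of LmPYK used at 0.2 nM. It converts 0.5 mM PEP and 0.1 mM ADP over 1 h at room temperature; product ATP is quantified by luciferase luminescence relative to DMSO controls.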

[13] = molecular target: Pyruvate kinase PKM (Homo sapiens) (UniProt P14618); assay: qHTS Assay for Activators of Human Muscle Pyruvate Kinase (AID 954; active = well fitted curve in the direction sought with a large enough effect, not every such curve was filed as active;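 note: 0% = uninhibited enzyme and -100% = no enzyme or full thiadiazolimine inhibition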)
Procedure, shortened: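 Human PKM2 activity is measured as ATP generation, detected by luciferase-coupled luminescence. The enzyme (0.1 nM) acts on 0.5 mM PEP and 0.1 mM ADP for 1 h at ambient temperature; data are normalized to uninhibited and full-inhibition wells.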

[14] = molecular target: Alpha-galactosidase (Coffea arabica) (UniProt Q42656); assay: Counterscreen for Glucocerebrosidase Inhibitors: qHTS Assay for Coffee Bean alpha-Galactosidase at pH 4.5 (AID 957; active = well fitted curve in the direction sought with a large enough effect; an effect the other way counts as inactive or inconclusive;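 note: plate controls were enzyme alone for no effect and no enzyme for full effect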)
Procedure, shortened: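 Green coffee bean enzyme (2 nM final) was incubated with compounds (0.7 nM to 77 uM) and 4-methylumbelliferyl alpha-D-galactopyranoside (80 uM final) in 50 mM citric acid, 0.005% Tween-20, pH 4.5, 20 min at room temperature; AC50 from Hill fits.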

[15] = molecular target: Alpha-galactosidase A (Homo sapiens) (UniProt P06280); assay: Counterscreen for Glucocerebrosidase Inhibitors: qHTS Assay for Human alpha-Galactosidase at pH 4.5 (AID 992; active = well fitted curve in the direction sought with a large enough effect; an effect the other way counts as inactive or inconclusive; note: 0% is about no effect)
Procedure, shortened: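 Quantitative HTS: compounds tested from 0.7 nM up to 77 uM against 2 nM enzyme with 80 uM 4-MU alpha-D-galactopyranoside. The 20 min room-temperature reaction is stopped with 1M NaOH/1M glycine, pH 10.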

[16] = molecular target: alpha-glucosidase (Oryza sativa, rice) (UniProt Q653V4); assay: Counterscreen for Glucocerebrosidase Inhibitors: qHTS Assay for Rice alpha-Glucosidase at pH 5.0 (AID 997; active = well fitted curve in the direction sought with a large enough effect; an effect the other way counts as inactive or inconclusive;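 note: 0% = full activity with enzyme and -100% = basal without enzyme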)
Procedure, shortened: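 Rice alpha-glucosidase (4 nM final) with 400 uM 4-methylumbelliferyl-alpha-D-glucopyranoside in citrate buffer pH 5.0, 20 min at room temperature, stopped at pH 10; fluorescence 365/440 nm, compounds 0.7 nM–77 uM, AC50 from Hill fits.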

[17] = molecular target: Alpha-galactosidase (Coffea arabica) (UniProt Q42656); assay: Counterscreen for Glucocerebrosidase Inhibitors: qHTS Assay for Coffee Bean alpha-Galactosidase at pH 5.9 (AID 998; active = well fitted curve in the direction sought with a large enough effect; an effect the other way counts as inactive or inconclusive;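 note: plate controls were uninhibited enzyme for no effect and no-enzyme basal signal for full effect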)
Procedure, shortened: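 Green coffee bean enzyme (2 nM final) was incubated with compounds (0.7 nM–77 uM) and 4-methylumbelliferyl alpha-D-galactopyranoside (80 uM) in citrate buffer pH 5.9, 20 min at room temperature. High-pH stop; fluorescence 365/440 nm; AC50 from Hill fits.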

[18] = molecular target: Cytochrome P450 2D6 (Homo sapiens) (UniProt P10635); assay: qHTS Assay for Inhibitors and Substrates of Cytochrome P450 2D6 (AID 891; active = well fitted curve in the direction sought with a large enough effect; an effect the other way counts as inactive or inconclusive;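 note: luciferin methyl ether substrate demethylated by CYP2D6 with NADPH regeneration; % is set by controls: 0 for no effect and ±100 for the full control effect; nearly all actives have a fitted effect of over 60% in size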)
Procedure, shortened: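 Human CYP2D6 (5 nM) with 30 uM Luciferin-ME EGE (at Km) in 100 mM KPO4, compound preincubated 10 min, then NADPH regeneration system for 60 min at room temperature. Luciferin read by luminescence; normalized to 1.43 uM quinidine.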

[19] = molecular target: Cytochrome P450 2C19 (Homo sapiens) (UniProt P33261); assay: qHTS Assay for Inhibitors and Substrates of Cytochrome P450 2C19 (AID 899; active = well fitted curve in the direction sought with a large enough effect; an effect the other way counts as inactive or inconclusive; note: % is set by controls: 0 for no effect and ±100 for the full control effect; nearly all actives have a fitted effect of over 60% in size)
Procedure, shortened: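 In 50mM KPO4, the reaction held 5nM enzyme and KM-level (10uM) Luciferin-H EGE; it ran 60 min at 37C after NADPH regeneration and a 10 min compound preincubation. Luminescence values were scaled to 57uM ketoconazole as complete inhibition.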

[20] = qHTS Assay for Identification of Small Molecule Agonists for Hypoxia Response Element Signaling Pathway (AID 914; active = well fitted activation curve with a large enough effect in the signal ratio, with a control signal flat, not every such curve was filed as active; the % refers to the signal ratio; note: % of control where 0% means no effect); details: ME-180 (cervical carcinoma) HRE-bla reporter, beta-lactamase ratio, CoCl2, 17 h; activation: hits give high values
Procedure, shortened: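 Cells were plated overnight, pin-dosed with compound in a titration series, co-stimulated with EC50 CoCl2 and incubated 17 hours at 37 degrees Celsius. CCF4 substrate was then loaded, and AC50 values came from the 460nm/530nm ratio.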

[21] = molecular target: Ubiquitin carboxyl-terminal hydrolase 1 (Homo sapiens) (UniProt O94782); assay: Inhibitors of USP1/UAF1: Pilot qHTS (AID 504865; active = well fitted curve in the direction sought with a large enough effect; an effect the other way counts as inactive or inconclusive;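 note: rhodamine fluorescence freed from ubiquitin-rhodamine substrate followed over time; top concentration of the series differs between compounds; % is set by controls: 0 for no effect and ±100 for the full control effect; nearly all actives have a fitted effect of over 35% in size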)
Procedure, shortened: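 Deubiquitinase activity followed as kinetic rhodamine fluorescence release from 150 nM Ub-Rho. 1 nM USP1/UAF1 with compound, after 15 min room-temperature preincubation, in HEPES pH 7.8 buffer containing TCEP, EDTA, BSA and Tween-20.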

Chain of Alpha-galactosidase (Coffea arabica) (Q42656 whole entry, looked up): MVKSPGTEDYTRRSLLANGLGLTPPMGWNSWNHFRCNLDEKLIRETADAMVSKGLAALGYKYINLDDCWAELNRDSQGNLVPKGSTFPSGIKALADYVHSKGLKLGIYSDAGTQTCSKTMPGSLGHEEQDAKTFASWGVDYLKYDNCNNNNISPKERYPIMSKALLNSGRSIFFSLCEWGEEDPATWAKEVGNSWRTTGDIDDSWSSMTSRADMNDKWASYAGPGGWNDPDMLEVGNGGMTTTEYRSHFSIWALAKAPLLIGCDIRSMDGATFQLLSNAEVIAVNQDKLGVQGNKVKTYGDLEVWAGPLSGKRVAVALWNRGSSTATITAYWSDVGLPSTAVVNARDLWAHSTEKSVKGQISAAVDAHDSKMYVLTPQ
Chain of Glucocorticoid receptor (Homo sapiens) (P04150 whole entry, looked up, the tested form may be a part): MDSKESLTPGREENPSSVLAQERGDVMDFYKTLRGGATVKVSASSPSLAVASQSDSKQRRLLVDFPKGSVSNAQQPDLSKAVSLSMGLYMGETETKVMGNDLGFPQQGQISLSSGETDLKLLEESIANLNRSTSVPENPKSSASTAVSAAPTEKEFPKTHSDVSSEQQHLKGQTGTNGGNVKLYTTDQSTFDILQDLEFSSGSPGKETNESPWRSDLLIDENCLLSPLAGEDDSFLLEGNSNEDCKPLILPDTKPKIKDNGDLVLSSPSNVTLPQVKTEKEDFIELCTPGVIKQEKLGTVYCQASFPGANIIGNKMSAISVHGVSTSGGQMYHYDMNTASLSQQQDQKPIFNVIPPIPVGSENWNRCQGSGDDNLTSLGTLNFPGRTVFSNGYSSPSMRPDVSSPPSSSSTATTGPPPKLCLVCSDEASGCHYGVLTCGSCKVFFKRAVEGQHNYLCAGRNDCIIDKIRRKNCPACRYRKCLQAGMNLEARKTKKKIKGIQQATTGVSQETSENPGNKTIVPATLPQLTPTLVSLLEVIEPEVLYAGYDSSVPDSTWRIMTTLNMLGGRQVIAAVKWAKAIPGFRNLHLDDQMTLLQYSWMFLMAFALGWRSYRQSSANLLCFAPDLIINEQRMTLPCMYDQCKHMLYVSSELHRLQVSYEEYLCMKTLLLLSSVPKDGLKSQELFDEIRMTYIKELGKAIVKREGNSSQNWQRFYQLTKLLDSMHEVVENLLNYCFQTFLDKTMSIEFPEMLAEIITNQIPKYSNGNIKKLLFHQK
Chain of 3',5'-cyclic-AMP phosphodiesterase 4B (Homo sapiens) (Q07343 whole entry, looked up): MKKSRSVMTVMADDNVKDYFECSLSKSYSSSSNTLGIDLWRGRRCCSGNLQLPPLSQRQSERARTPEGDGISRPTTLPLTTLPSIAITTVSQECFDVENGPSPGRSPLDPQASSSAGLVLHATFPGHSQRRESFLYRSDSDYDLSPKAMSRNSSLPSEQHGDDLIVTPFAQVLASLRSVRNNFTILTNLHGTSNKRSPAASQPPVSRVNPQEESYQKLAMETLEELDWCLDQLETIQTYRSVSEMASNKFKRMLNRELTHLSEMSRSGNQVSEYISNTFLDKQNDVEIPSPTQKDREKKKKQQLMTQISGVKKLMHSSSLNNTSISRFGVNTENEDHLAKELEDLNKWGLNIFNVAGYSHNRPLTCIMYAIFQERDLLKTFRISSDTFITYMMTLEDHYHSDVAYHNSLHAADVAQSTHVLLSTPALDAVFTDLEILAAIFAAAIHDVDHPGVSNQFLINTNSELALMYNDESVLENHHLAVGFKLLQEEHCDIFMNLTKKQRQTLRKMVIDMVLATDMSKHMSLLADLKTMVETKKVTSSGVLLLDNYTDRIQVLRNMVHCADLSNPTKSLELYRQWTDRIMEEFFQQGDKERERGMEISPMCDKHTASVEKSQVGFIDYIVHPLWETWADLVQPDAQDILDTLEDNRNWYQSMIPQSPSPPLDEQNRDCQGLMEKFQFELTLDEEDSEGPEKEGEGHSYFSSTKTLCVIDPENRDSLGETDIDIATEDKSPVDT
Chain of Pyruvate kinase (Leishmania mexicana) (Q27686 2-499 E452W): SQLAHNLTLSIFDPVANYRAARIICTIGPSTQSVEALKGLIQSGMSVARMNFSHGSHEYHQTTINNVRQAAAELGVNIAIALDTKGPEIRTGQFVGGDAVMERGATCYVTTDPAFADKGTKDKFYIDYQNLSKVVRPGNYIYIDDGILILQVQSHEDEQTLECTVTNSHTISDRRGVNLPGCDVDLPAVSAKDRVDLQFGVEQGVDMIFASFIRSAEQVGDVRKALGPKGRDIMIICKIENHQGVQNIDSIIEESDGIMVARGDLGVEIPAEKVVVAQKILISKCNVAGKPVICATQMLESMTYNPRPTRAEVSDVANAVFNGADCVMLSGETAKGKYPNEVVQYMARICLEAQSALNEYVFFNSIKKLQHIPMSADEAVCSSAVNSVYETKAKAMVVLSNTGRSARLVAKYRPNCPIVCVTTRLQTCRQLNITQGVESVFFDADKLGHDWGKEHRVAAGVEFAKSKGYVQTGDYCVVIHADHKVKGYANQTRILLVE
Chain of Pyruvate kinase PKM (Homo sapiens) (P14618 whole entry, looked up): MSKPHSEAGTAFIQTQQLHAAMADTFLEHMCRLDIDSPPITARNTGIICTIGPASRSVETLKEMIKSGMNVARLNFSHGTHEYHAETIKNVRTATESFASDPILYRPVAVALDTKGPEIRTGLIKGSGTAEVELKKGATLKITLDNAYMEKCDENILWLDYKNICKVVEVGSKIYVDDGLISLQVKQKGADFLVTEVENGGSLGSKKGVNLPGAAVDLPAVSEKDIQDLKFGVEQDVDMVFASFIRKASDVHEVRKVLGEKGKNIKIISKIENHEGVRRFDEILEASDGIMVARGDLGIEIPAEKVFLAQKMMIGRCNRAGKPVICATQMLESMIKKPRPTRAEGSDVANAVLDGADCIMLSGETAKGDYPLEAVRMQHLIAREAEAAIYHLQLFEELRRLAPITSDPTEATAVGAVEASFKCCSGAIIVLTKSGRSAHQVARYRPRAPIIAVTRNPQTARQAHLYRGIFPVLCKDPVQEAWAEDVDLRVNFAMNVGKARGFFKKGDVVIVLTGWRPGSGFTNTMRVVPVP
Chain of Alpha-galactosidase A (Homo sapiens) (P06280 whole entry, looked up): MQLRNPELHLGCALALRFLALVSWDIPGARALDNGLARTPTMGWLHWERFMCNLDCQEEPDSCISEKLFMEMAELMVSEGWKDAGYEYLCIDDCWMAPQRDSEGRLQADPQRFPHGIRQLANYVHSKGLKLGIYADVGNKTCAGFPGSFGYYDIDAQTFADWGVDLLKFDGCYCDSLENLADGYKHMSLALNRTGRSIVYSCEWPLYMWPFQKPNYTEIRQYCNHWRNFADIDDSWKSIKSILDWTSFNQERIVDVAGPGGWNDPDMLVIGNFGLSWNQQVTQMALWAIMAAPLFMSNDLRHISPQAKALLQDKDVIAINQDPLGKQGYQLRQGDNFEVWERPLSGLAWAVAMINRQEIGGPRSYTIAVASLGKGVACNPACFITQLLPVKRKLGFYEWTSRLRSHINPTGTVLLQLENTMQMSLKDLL
Chain of Muscarinic acetylcholine receptor M1 (Rattus norvegicus) (P08482 whole entry, looked up): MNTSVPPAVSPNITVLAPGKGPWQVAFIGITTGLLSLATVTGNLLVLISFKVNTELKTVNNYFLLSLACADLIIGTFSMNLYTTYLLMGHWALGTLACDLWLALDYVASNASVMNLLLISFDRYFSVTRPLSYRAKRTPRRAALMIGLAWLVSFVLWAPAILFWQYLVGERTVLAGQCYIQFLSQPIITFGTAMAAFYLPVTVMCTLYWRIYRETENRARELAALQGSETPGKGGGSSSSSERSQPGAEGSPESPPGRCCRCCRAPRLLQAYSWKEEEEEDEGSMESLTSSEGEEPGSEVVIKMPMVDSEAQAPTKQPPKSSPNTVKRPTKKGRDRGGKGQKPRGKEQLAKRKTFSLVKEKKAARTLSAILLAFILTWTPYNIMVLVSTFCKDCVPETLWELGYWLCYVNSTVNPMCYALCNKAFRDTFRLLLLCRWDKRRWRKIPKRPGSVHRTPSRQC
Chain of Cytochrome P450 2D6 (Homo sapiens) (P10635 whole entry, looked up): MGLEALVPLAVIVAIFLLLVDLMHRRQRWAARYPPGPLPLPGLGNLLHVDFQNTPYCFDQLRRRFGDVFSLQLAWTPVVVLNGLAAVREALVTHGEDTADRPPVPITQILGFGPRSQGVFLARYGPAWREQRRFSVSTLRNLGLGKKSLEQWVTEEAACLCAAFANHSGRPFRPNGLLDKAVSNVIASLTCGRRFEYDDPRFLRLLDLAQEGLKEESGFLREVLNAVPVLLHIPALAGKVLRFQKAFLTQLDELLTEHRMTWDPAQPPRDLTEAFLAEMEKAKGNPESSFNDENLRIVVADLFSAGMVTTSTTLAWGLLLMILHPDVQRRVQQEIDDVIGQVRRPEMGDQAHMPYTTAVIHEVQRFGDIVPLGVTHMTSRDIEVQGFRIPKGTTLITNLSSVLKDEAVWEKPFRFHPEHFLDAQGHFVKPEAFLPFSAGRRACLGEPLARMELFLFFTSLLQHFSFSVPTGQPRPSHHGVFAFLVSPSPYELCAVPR
Chain of Cytochrome P450 2C19 (Homo sapiens) (P33261 whole entry, looked up): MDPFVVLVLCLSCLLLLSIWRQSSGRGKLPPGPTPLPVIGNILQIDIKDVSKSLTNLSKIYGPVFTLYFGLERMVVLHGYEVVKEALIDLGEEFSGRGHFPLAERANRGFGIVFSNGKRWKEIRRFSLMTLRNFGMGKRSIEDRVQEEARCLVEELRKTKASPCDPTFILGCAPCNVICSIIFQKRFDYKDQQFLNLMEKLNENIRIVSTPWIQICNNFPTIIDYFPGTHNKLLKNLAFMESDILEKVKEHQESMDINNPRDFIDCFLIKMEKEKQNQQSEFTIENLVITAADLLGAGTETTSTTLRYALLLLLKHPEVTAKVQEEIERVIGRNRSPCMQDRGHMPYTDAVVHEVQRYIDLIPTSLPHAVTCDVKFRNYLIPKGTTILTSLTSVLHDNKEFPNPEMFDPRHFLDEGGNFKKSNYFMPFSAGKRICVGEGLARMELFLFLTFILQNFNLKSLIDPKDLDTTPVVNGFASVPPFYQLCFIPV

O[C@@H]1CCCC[C@H]1N1CCC(c2ccccc2)CC1
inactive: activity change, negative = inhibition [1] -6.58% [at 38 µM] | activity change, negative = inhibition [2] -6.89% [at 38 µM] | outcome [3] | Potency [4] > 46 µM | Potency [5] > 46 µM | outcome [6] | outcome [7] | Potency [8] | outcome [9] | Potency [11] | Potency [12] | outcome [13] | outcome [14] | outcome [15] | outcome [16] | outcome [17]
active: Potency [10] 14.1 µM

O=P(c1ccccc1)(c1ccccc1)N1CCCCC1
inactive: activity change, negative = inhibition [1] -9.35% | activity change, negative = inhibition [2] -3.91% | Potency [4] > 20.6 µM

N[C@]1(C(=O)O)CC[C@@H](C(=O)O)C1
inactive: activity change, negative = inhibition [1] -3.05% [at 38 µM] | activity change, negative = inhibition [2] 7.68% [at 38 µM] | outcome [3] | Potency [5] > 46 µM | outcome [7] | Potency [18] | Potency [19]

CC1=C(C(=O)OC(C)C)[C@]2(C(=O)N(CC(N)=O)c3ccccc32)C(C#N)=C(N)O1
inactive: activity change, negative = inhibition [1] 16.8% | activity change, negative = inhibition [2] -13.4% | outcome [3] | Potency [4] > 20.6 µM | activation [20] -4.16%

CN1CCc2nc(SCC(=O)OC(C)(C)C)c(C#N)cc2C1
inactive: activity change, negative = inhibition [1] -5.69% | activity change, negative = inhibition [2] -15.8% | Potency [4] > 20.6 µM

C=CCn1c(O)c(C=NCCN(C)C)c(=O)[nH]c1=O
inactive: activity change, negative = inhibition [1] 1.63% | activity change, negative = inhibition [2] -6.46% | Potency [4] > 20.6 µM

O=C1CC[C@]2(O)[C@H]3Cc4ccc(O)c5c4[C@@]2(CCN3CC2CC2)[C@@H]1O5
inactive: activity change, negative = inhibition [1] 3.41% | activity change, negative = inhibition [2] 9.93% | outcome [3] | outcome [6] | outcome [7] | Potency [21]

CC[C@H](CO)NC(=O)[C@@H]1C=C2c3cccc4[nH]cc(c34)C[C@@H]2N(C)C1
inactive: activity change, negative = inhibition [1] 2.51% [at 38 µM] | activity change, negative = inhibition [2] -0.886% [at 38 µM] | outcome [3] | Potency [4] > 46 µM | Potency [5] > 46 µM | outcome [6] | outcome [7] | outcome [9] | Potency [12] | outcome [13] | outcome [14] | outcome [15] | outcome [16] | outcome [17]

O=c1[nH]c(=O)n(Cc2ccco2)c(O)c1C=NCCCn1ccnc1
inactive: activity change, negative = inhibition [1] 10% | activity change, negative = inhibition [2] -8.42% | Potency [4] > 20.6 µM
